# GLD-1 TGE inh = GLD-1-TGE RNA interaction inhibition (C. elegans); purified GLD-1 + fluorescein TGE RNA, fluorescence polarization; inhibition, % at 5.96 µM; 320,000 compounds, 0.44% hits; Q17339;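 active = percent inhibition above a per-plate cutoff, the plate mean of test compounds plus 3 SD, cut at about 30% in these data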;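 note: 0% = DMSO wells with GLD-1 and probe and 100% = wells lacking GLD-1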
# Bcl-xL primary = Bcl-xL (human) inhibition; inhibition, % at 10.9 µM; 320,000 compounds, 0.7% hits; GST-Bcl-xL / FITC-Bim BH3 peptide fluorescence polarization;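 active = inhibition above the mean of all tested compounds plus 3 SD, cutoff set per campaign, cut at about 30% in these data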;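 note: 0% = DMSO wells and 100% = unlabeled Bim-BH3 peptide competitor; inhibitors lower millipolarization by displacing the labeled peptide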
# Target sequence (Q07817 whole entry, looked up): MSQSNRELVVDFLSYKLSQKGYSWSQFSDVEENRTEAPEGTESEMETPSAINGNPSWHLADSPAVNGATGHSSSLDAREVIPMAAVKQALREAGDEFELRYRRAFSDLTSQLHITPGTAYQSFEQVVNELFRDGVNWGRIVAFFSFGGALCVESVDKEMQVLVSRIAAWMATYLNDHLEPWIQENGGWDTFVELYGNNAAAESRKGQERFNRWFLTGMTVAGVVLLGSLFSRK
# Mcl-1 Bim block = inhibitors of Bim-Mcl-1 interaction, human; inhibition, % at 10 µM; 190,000 compounds, 0.1% hits; Q07820; Bead-based flow cytometry, Bim peptide-Mcl-1 binding; in the data active = inhibition above about 40%;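 note: 0% = no compound tracer wells and 100% = peptide blocker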
# MCL1-BIM inh = MCL1-BIM-BH3 interaction inhibition (human); GST-MCL1 / FITC-Bim-BH3 fluorescence polarization; inhibition, % at 10.9 µM; 320,000 compounds, 0.68% hits;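 active = inhibition above the mean inhibition of all tested compounds plus 3 SD, set per campaign, cut at about 40% in these data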;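 note: 0% = DMSO wells and 100% = unlabeled Bim-BH3 peptide control; higher means more loss of mP so more displacement of Bim peptide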
# Mcl1 Bid PPI = disrupts binding of human Mcl-1 to Bid peptide | inhibition, % at 21.7 µM | TR-FRET Mcl-1/Bid-Dy647 peptide binding, 1536-well | Q07820 | 220,000 compounds, 0.97% hits | AID 1021;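 active = compounds that cut the binding signal by more than half at the single screening dose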;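 note: His-tagged Mcl-1 with europium anti-His antibody binding Bid BH3 peptide; 0% = Mcl-1 plus peptide wells and 100% = peptide-only wells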
# Mcl1 Noxa PPI = Mcl-1/Noxa interaction inhibition; Q07820; TR-FRET Mcl-1/Noxa peptide binding, 2 h; inhibition, % at 21.7 µM; 220,000 compounds, 1.5% hits; AID 1022;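 active = compounds that cut the protein-peptide binding signal by more than 50% relative to plate controls in a single-dose test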;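 note: His-tagged Mcl-1 with rhodamine Noxa BH3 peptide and terbium anti-His antibody; 0% = Mcl-1 plus Noxa peptide wells and 100% = peptide-only wells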
# Starred values were filed as active, the others as inactive; . = no result shown. The list is not random: actives were taken first. Their share in the collection is about 2.3%.
SMILES,GLD-1 TGE inh,Bcl-xL primary,Mcl-1 Bim block,MCL1-BIM inh,Mcl1 Bid PPI,Mcl1 Noxa PPI
Cc1cccc(C2NC(c3cccc(C)c3)C(C)C(=O)C2C)c1 (centres undefined),1,0,.,-1,.,.
N#C/C(=C/c1ccc(-c2ccc(S(N)(=O)=O)cc2)o1)c1nc2ccccc2s1,-47,45*,-23,15,53*,21
Cn1c2ccccc2c(=O)c2c(=O)n(Cc3ccco3)c(-c3ccc(C(C)(C)C)cc3)nc21,0,2,.,2,52*,-92
O=c1/c(=C\c2cc([N+](=O)[O-])cc([N+](=O)[O-])c2O)sc2nc3ccccc3n12,-61,-15,-1,-54,91*,105*
CCN1CCN(CCC(=O)Nc2cccc(C)c2)CC1,1,32*,.,0,.,.
O=C1NNC(c2ccccc2)=N/C1=C\c1ccco1,-1,17,.,25,31,65*
O=C(COc1ccccc1F)Nc1nnc(C2CCCC2)s1,6,7,.,1,.,.
Cc1ccc(/C=N\NC(=O)Cc2noc3ccccc23)cc1,1,2,.,4,.,.
O=C(NC1CCCC1)C(c1ccccn1)N(C(=O)c1csnn1)c1ccc(F)cc1 (centres undefined),-1,6,.,6,.,.
Cc1c(C(=O)N/N=C/c2ccc(O)c(Br)c2)sc(N)c1C#N,-39,-20,6,-51,-24,72*
OCCC1CN(Cc2cccn2-c2cccnc2)CCN1C1CCCCC1 (centres undefined),6,7,1,5,-31,-10
CN1N=C(C(=O)N2CCCC(C(=O)c3cccc(C(F)(F)F)c3)C2)CCC1=O (centres undefined),-2,-1,48*,0,-19,16
COc1cc(C)ccc1OCc1cc(C(=O)N2CCC(c3ccc(F)cc3)C2)no1 (centres undefined),-1,1,.,4,.,.
CCOC(=O)C1(Cc2ccccc2)CCCN(C2CCCC2)C1 (centres undefined),-2,1,0,-2,8,5
CC(=O)N1CCN(c2nc(-c3cccs3)nc3ccccc23)CC1,-5,-1,0,4,-18,3
Cc1ccc(-n2ncc3c2CCCC3NC(=O)CSc2ccccn2)cc1C (centres undefined),5,-3,.,-4,.,.
CC(C)(C)c1cc(-c2csc(Nc3ccccc3)[n+]2Cc2ccc(C(=O)O)cc2)cc(C(C)(C)C)c1O,8,5,.,-2,88*,92*
Cc1ccc(NC2Sc3ccccc3NC2=O)cc1 (centres undefined),5,-1,-5,-12,-32,56*
Cc1ccc(/C=C2\Oc3c(ccc(O)c3CN3CCN(CCO)CC3)C2=O)cc1,-2,48*,0,37,-10,7
COc1c(Cl)ccc(Cl)c1C(=O)NC(=S)N1CCOCC1,6,8,2,6,-37,4
COc1cccc(/C=C2\SC(=S)N(CCCC(=O)NC3=NCCS3)C2=O)c1,0,3,.,4,.,.
COC(=O)C(Cc1ccccc1)OS(N)(=O)=O (centres undefined),5,1,.,2,.,.
O=C(O)/C=C\c1ccccc1Oc1cccc(Cl)c1,-2,32*,0,2,5,18
O=C(c1ccco1)N1CCN(Cc2nc3ccccc3[nH]2)CC1,2,.,.,.,.,.
COc1ccc(NC(=O)c2ccccc2N(Cc2ccccc2)S(C)(=O)=O)cc1,-4,-5,0,-11,-52,83*
Cc1cccc(N(CC(=O)NC(C)C)C(=O)CCC(=O)Nc2nccs2)c1,5,4,.,3,.,.
COc1ccc(C2Nc3ccccc3C(=O)N2O)cc1OC (centres undefined),9,6,-3,6,93*,-1
O=C(Nc1nc2c(F)cc(F)cc2s1)C1CC(=O)N(Cc2ccco2)C1 (centres undefined),5,9,.,13,-20,59*
CC(OC(=O)c1cc(=O)[nH]c2ccccc12)C(=O)Nc1ccccc1F (centres undefined),5,-2,.,-6,.,.
CC(C)c1ccc(/C=N/n2cnnc2)cc1,-2,4,.,6,-13,-9
